Screening data deposited in PubChem BioAssay by several laboratories.
MBD2 inh = inhibitors of MBD2 binding to methylated DNA, primary screen, biochemical, TR-FRET, DNA-binding domain, human. AID 686964, 2013. MBD2 binding to methylated oligonucleotide. actives 0.31% (n = 370,000). inhibition, % at 4.4 µM. Methyl-CpG-binding domain protein 2 (Homo sapiens), Q9UBB5; in the data active means inhibition above about 13%
PRMT1 FP inh = PRMT1 methyltransferase inhibitors, primary screen, biochemical, fluorescence polarization | Protein arginine N-methyltransferase 1 (Homo sapiens), Q99873 | recombinant PRMT1, activity-based probe fluorescence polarization | inhibition, % at 2.79 µM | actives 1.3% (n = 370,000);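 active means inhibition above about 21% made by adding two undisclosed values, limit read from the data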
PfG6PD inh = PfG6PD enzyme inhibitors, primary screen, biochemical, fluorescence intensity, uHTS. PfGluPho enzyme, NADPH resazurin-diaphorase fluorescence. glucose-6-phosphate dehydrogenase-6-phosphogluconolactonase (Plasmodium falciparum 3D7). actives 0.78% (n = 350,000). AID 504690, 2011. inhibition, % at 20 µM;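 active means inhibition reaching at least a set limit at 20 µM in the primary screen, cut at about 59% in these data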
UHRF1 binding = UHRF1 methylated DNA binding inhibitors, primary screen, counter-screen for MBD2 inhibitor project, biochemical, TR-FRET, human UHRF1, single concentration; actives 0.75% (n = 370,000); inhibition, % at 4.4 µM; UHRF1 binding to methylated oligo; E3 ubiquitin-protein ligase UHRF1 (Homo sapiens), Q96T88; in the data active means inhibition above about 21%;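 further: UHRF1 SRA domain binding a hemimethylated CpG hairpin DNA probe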
Target sequence (Q96T88 whole entry, looked up, the tested form may be a part): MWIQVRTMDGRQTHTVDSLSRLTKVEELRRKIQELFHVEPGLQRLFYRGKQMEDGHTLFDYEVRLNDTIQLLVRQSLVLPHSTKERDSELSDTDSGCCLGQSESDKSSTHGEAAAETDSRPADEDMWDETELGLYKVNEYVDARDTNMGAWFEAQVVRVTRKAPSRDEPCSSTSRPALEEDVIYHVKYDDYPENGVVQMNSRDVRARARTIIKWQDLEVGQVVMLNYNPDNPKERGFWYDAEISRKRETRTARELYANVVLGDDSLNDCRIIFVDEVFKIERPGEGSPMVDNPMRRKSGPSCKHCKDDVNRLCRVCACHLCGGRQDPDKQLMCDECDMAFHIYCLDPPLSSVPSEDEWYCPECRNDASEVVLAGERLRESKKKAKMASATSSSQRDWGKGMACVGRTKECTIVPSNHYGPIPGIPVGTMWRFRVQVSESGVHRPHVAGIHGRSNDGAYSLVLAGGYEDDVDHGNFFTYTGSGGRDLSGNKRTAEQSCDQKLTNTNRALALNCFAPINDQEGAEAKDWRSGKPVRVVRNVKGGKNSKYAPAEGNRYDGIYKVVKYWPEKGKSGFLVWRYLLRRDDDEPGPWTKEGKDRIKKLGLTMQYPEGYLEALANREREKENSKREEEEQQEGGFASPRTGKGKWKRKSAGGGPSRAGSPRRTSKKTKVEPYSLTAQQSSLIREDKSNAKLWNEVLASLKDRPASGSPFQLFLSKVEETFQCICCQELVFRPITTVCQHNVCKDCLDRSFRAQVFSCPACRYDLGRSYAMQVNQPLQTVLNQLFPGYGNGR
PfM18AAP inh = PfM18AAP inhibitors, malaria aminopeptidase, primary screen, biochemical, QFRET, recombinant enzyme. actives 1.2% (n = 290,000). AID 1822, 2009. H-Glu-NHMec fluorogenic cleavage. M18 aspartyl aminopeptidase (Plasmodium falciparum 3D7). inhibition, % at 7.35 µM;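 active means inhibition above the campaign mean inhibition over all tested compounds plus 3 SD, cut at about 28% in these data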
PfG6PD confirm = PfG6PD inhibitors, hit retest, confirmation, biochemical, fluorescence intensity, single concentration; actives 34% (n = 2,400); inhibition, % at 20 µM; AID 504753, 2011; recombinant PfGluPho, NADPH-diaphorase-resazurin fluorescence; shares compounds with PfG6PD inh;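 active means inhibition of at least 50% at 20 µM in any single replicate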
Diaph ctr 10uM = diaphorase inhibitors and chemical oxidizers, confirmation, counter-screen for P. falciparum G6PD inhibitor project, biochemical, fluorescence intensity, 10 µM NADPH. shares compounds with PfG6PD inh. actives 39% (n = 820). diaphorase-coupled resazurin reduction, NADPH 10 uM. inhibition, % at 20 µM;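 active means average inhibition reaching 50% or more with the compound at 20 µM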;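 further: resorufin red fluorescence formed as diaphorase reduces resazurin using NADPH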
Diaphorase 30uM = diaphorase inhibitors and chemical oxidizers, confirmation, counter-screen for P. falciparum G6PD inhibitor project, biochemical, fluorescence intensity, 30 µM NADPH. shares compounds with PfG6PD inh. Diaphorase/resazurin coupled assay, resorufin fluorescence. inhibition, % at 20 µM. actives 29% (n = 820);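 active means inhibition averaging 50% or more, tested at 20 µM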
Each line names hits and unclear results; the compound was inactive in the other large screens (follow-up assays come after a bar, where shown). Compounds with a hit are over-represented: about 3.3% of the library has one in this group of screens.

Clc1ccc(-c2cn3cc(Cl)ccc3n2)cc1	PfG6PD inh 72 | PfG6PD confirm inactive
COc1ccccc1CNC(=O)CN(C)S(=O)(=O)c1ccc(F)cc1	none
COc1ccc(-c2csc(NC(=O)c3ccccc3F)c2C(=O)O)cc1	none
COc1ncnc2c1oc1nc(C(C)C)c3c(c12)CC(C)(C)OC3	PfG6PD inh 62 | PfG6PD confirm inactive
Cc1ccc2nc(CN(C)C(=O)[C@H](CCc3ccccc3)NC(=O)[C@H]3O[C@@H](n4cnc5c(N)ncnc54)[C@H](O)[C@@H]3O)[nH]c2c1	none (no result: PfG6PD inh, PfM18AAP inh)
COc1ccc(CN2C=C3C(=O)C(C)(OC(=O)C4CCCC4)C(=O)C=C3C=C2c2ccsc2)cc1 (stereo not drawn)	PfG6PD inh 67 (no result: PfM18AAP inh) | PfG6PD confirm inactive
O=C(c1cc2c(s1)CCCC2)N1CCN(Cc2ccc3c(c2)OCO3)CC1	none
Cc1nc(-c2ccccc2)sc1C1(C)CC(c2c(Cl)cccc2Cl)=NO1 (stereo not drawn)	none (no result: PfM18AAP inh)
CC(C)(C)c1ccc(-c2noc(CCC(=O)NC3CC3)n2)cc1	none (no result: PfG6PD inh, PfM18AAP inh)
CCCc1nnc(NC(=O)c2cccc(OC)c2)s1	PfG6PD inh 63 | PfG6PD confirm inactive
Cc1cnc(C=NNC(N)=S)c2cccc(N)c12	PfG6PD inh 106 (no result: PfM18AAP inh) | PfG6PD confirm 66 | Diaph ctr 10uM inactive | Diaphorase 30uM inactive
COCCNC(=S)Nc1ccc(N2CCOCC2)c(S(=O)(=O)Nc2ccc(Cl)cc2)c1	PfG6PD inh 92 (no result: PfM18AAP inh) | PfG6PD confirm 70 | Diaph ctr 10uM inactive | Diaphorase 30uM inactive
Cc1c(C(=O)Nc2nnc(C(F)(F)F)s2)oc2ccccc12	PfG6PD inh 104 (no result: PfM18AAP inh) | PfG6PD confirm 71 | Diaph ctr 10uM 83 | Diaphorase 30uM 68
COc1cccc(N2[C@@H](CC(=O)O)c3cc(C(F)(F)F)ccc3S2(=O)=O)c1	PfG6PD inh 72 (no result: PfM18AAP inh) | PfG6PD confirm inactive
Cc1ccc(-c2c(C)sc3ncn(CC(=O)N4CCOCC4)c(=O)c23)cc1C	none
C=C(CN(C)C)C(=O)c1cc(C)ccc1C	PfG6PD inh 79 (no result: PfM18AAP inh) | PfG6PD confirm inactive
O=C(COc1cccc2ccccc12)Nc1cc(Cl)ccc1C(=O)O	PfG6PD inh 105 | PfG6PD confirm 69 | Diaph ctr 10uM 60 | Diaphorase 30uM 59
S=C(c1ccc(-c2ccccc2Cl)o1)N1CCOCC1	PfG6PD inh 62 (no result: MBD2 inh, PRMT1 FP inh, UHRF1 binding) | PfG6PD confirm inactive
CC(=O)OCC1OC(n2c(S)c(C#N)c(-c3ccccc3)c(C#N)c2=O)C(OC(C)=O)C(OC(C)=O)C1OC(C)=O (stereo not drawn)	PfG6PD inh 66 (no result: PfM18AAP inh) | PfG6PD confirm inactive
COc1ccc(-n2c(SCC(=O)N3CCC(C(=O)O)CC3)nc3ccccc3c2=O)cc1OC	none
CN1c2ccccc2N(C)C1(C)c1ccccc1	PfG6PD inh 64 | PfG6PD confirm inactive
CN(CC(=O)Nc1ccc(Cl)c(Cl)c1)C(=O)C1CCC1	PfG6PD inh 75 (no result: PfM18AAP inh) | PfG6PD confirm inactive
CCOC(=O)CSc1nc2sc(C)c(C)c2c(=O)n1C	none
O=C(Nc1ccc(N2CCOCC2)c(S(=O)(=O)Nc2ccc(Cl)cc2)c1)c1cnccn1	PfG6PD inh 73 | PfG6PD confirm inactive
CCn1c(SCC(=O)Nc2ccccc2OC)nnc1-c1cnccn1	PfG6PD inh 78 | PfG6PD confirm 53 | Diaph ctr 10uM inactive | Diaphorase 30uM inactive
CCCCCCCCN1C(=O)[C@@H](CC(=O)N2CCN(C(=O)C3CC3)CC2)C[C@@]2(C(=O)OC)C1=C[C@H](C(C)C)O[C@@H]2C1CC1	none (no result: PfG6PD inh, PfM18AAP inh)
CCN(CC)C(=O)CSc1nc(-c2ccco2)cc(C(F)(F)F)c1C#N	none
CC(C)CNC(=S)N1CCC(C(=O)c2ccc(Cl)cc2)CC1	none (no result: PfM18AAP inh)
Cc1ccc2[nH]c3nc(SCCN4CCOCC4)nnc3c2c1	none
O=C(Nc1ccccc1C(=O)Nc1nnc(C(F)(F)F)s1)c1ccccc1	PfG6PD inh 74 | PfG6PD confirm inactive
Cc1ccc2c(C)cc[n+](CCCS(=O)(=O)[O-])c2c1	none
O=C1SC(SC(=Nc2ccccc2)Nc2ccccc2)C(=O)N1c1ccccc1 (stereo not drawn)	PfG6PD inh 60 | PfG6PD confirm inactive
Cc1ccc(/C=C/C(=O)Nc2ccc(Oc3ccccc3)cc2)o1	PfG6PD inh 61 | PfG6PD confirm inactive
Cc1oc2cc(O)ccc2c(=O)c1-c1ccccc1	none
Cc1ccc(/C=C/C(=O)N2CCN(S(=O)(=O)c3cccs3)CC2)o1	PfG6PD inh 73 | PfG6PD confirm inactive
CCOC(=O)/C(=C\c1cccc(O)c1)c1nc2sc(C)c(C)c2c(=O)[nH]1	PfG6PD inh 69, PfM18AAP inh 29 | PfG6PD confirm inactive
Cc1cc(OC[C@@H](O)CN2CCC(C(O)(c3ccccc3)c3ccccc3)CC2)ccc1Br	none (no result: PfG6PD inh, PfM18AAP inh)
Cc1cccc(C)c1OCC(=O)N=Nc1c(O)[nH]c2ccc(Br)cc12	none
O=C(Nc1nnc(S(=O)(=O)N2CCCCC2)s1)c1ccc(Cl)cc1	PfG6PD inh 106 | PfG6PD confirm 44 | Diaph ctr 10uM 59 | Diaphorase 30uM inactive
O=S(=O)(NCC1CCCO1)c1ccc(Br)cc1 (stereo not drawn)	none
COc1ccc2cc(C3=CC(=O)CCC3)ccc2c1	PfG6PD inh 79 (no result: PfM18AAP inh) | PfG6PD confirm inactive
COC(=O)C1CN(Cc2cn(Cc3ccccc3)nn2)CCS(=O)(=O)N1Cc1ccc(F)cc1 (stereo not drawn)	none (no result: PfG6PD inh, PfM18AAP inh)
CC1(OC(=O)C2CCCC2)C(=O)C=C2C=C(c3ccsc3)N(CCCCO)C=C2C1=O (stereo not drawn)	PfG6PD inh 66 (no result: PfM18AAP inh) | PfG6PD confirm inactive
Cc1ccc2nc(-c3ccc(-c4ccccn4)s3)cn2c1	PfG6PD inh 65 | PfG6PD confirm inactive
CCCCNc1cccc2c1S(=O)(=O)N(CCCC)CC(COCc1ccccc1)O2 (stereo not drawn)	none (no result: PfM18AAP inh)
CC(=O)Nc1cc(C(C)(C)C)c(O)c(C(C)(C)C)c1	PfG6PD inh 81, PfM18AAP inh 31 | PfG6PD confirm inactive
O=C(CSc1nc2ccccc2nc1N1CCCCC1)N1CCN(S(=O)(=O)c2ccccc2)CC1	none (no result: PfG6PD inh, PfM18AAP inh)
